In the library only some 2.4% were active in any assay of this set; here they are far more common.
Pol iota inh: qHTS for Inhibitors of Polymerase Iota. DNA polymerase iota (Homo sapiens), Q9UNA4. Pol iota fluorescent replication assay, 10 min. Potency, µM (doses to about 115 µM), inactives show at the highest dose activity, negative = inhibition, usual class: inhibitors. 1% of 390,000 active. AID 588590, 2011; further: potency means the concentration at half of the fitted maximal effect
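Pol iota at 10 nM preincubated 15 min with compounds at room temperature; reaction started with fluorescent substrate, 50 nM final. Fluorescence read kinetically at 0 and 10 min; buffer-only wells as negative control.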
Pol kappa inh-1: qHTS for Inhibitors of Polymerase Kappa; DNA polymerase kappa (Homo sapiens), Q9UBT6; purified Pol kappa, fluorescent DNA synthesis assay, 10 min; Potency, µM (doses to about 107 µM), for the others: at the highest dose activity, negative = inhibition, hits mostly inhibitors; 0.53% of 400,000 active; AID 588579, 2011; further: potency means the concentration at half of the fitted maximal effect; on the % scale 0 is the no-effect control and ±100 the full control effect
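Kinetic fluorescence screen: compound preincubated 15 min RT with 10 nM enzyme; 50 nM substrate (final) initiates; reads at 0/10 min.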
POLB inh: qHTS Assay for Inhibitors of DNA Polymerase Beta | P06746 | Pol beta primer extension/strand displacement, fluorescence kinetic | Potency, µM (series often up to 114 µM), for inactives: at the top dose activity change, negative = inhibition, most hits filed as inhibitors | 1.3% of 340,000 active; further: potency means the concentration at half of the fitted maximal effect; on the % scale 0 is the no-effect control and ±100 the full control effect
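Preincubation: enzyme (10 nM) with compound, 15 min, RT. Reaction: substrate added to 50 nM final. Reads: 0 and 10 min. Analysis: normalized, Hill fit.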
Pol eta inh-1: qHTS for Inhibitors of Polymerase Eta; DNA polymerase eta (Homo sapiens), Q9Y253; recombinant Pol eta, fluorescent DNA replication assay; Potency, µM (doses to about 114 µM), inactives show at the highest dose activity change, negative = inhibition, hits mostly inhibitors; 1.2% of 390,000 active; AID 588591, 2011; further: potency means the concentration at half of the fitted maximal effect; on the % scale 0 is the no-effect control and ±100 the full control effect
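Fluorescent replication assay: 50 nM final substrate added after a 15 min room-temperature compound preincubation with 10 nM enzyme. Signal taken at 0 min and again at 10 min.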
GLS inhibitor: qHTS for Inhibitors of Glutaminase (GLS); GLS enzymatic activity, qHTS titration; Potency, µM (series often up to 45.5 µM), for the others: top-dose activity change, negative = inhibition, usual class: inhibitors; 0.21% of 410,000 active; further: potency means the concentration at half of the fitted maximal effect; on the % scale 0 is the no-effect control and ±100 the full control effect
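hKGA in 45 mM KH2PO4 (pH 8.2), 0.02% Tween-20 with compound, then 1mM L-Glutamine (stock as added) plus glutamate oxidase/HRP/Amplex red coupling mix. Fluorescence read initially and after 30 min at RT; signal change reflects glutamate formation.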
KAT2A inh: qHTS Assay for Inhibitors of GCN5L2 | GCN5L2 HAT assay, ThioGlo1 CoA-SH fluorescence | Potency, µM (doses to about 58.9 µM), inactives show at the top dose activity change, negative = inhibition, actives largely listed as inhibitors | 0.21% of 390,000 active | AID 504327, 2011; further: potency means the concentration at half of the fitted maximal effect; on the % scale 0 is the no-effect control and ±100 the full control effect
Target sequence (Q92830 whole entry, looked up): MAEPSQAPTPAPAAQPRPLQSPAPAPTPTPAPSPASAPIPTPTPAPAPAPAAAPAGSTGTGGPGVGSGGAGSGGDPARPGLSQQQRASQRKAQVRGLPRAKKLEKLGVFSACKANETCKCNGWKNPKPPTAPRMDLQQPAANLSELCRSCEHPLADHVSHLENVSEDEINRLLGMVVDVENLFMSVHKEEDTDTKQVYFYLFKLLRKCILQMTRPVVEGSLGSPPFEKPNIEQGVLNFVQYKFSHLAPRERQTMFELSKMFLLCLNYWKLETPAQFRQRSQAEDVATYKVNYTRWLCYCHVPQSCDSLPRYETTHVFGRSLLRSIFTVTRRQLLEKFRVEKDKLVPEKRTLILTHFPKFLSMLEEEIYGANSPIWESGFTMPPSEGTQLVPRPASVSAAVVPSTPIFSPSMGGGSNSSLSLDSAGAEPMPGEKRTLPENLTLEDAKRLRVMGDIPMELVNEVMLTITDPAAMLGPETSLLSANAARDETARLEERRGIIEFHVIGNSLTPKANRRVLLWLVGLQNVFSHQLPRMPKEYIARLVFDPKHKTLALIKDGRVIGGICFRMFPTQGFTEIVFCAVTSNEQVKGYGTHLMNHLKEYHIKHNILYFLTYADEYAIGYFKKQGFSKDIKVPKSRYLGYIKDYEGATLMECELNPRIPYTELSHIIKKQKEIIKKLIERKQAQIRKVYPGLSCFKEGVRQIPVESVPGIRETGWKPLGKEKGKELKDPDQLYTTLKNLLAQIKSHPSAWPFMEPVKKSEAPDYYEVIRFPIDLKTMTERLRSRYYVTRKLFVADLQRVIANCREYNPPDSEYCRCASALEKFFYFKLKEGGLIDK
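Enzyme at 20nM final was mixed with library compounds for 15 min at room temperature. Peptide H3(1-25) at 75uM, acetyl-CoA at 70uM and ThioGlo1 at 50uM were then added. Plates were read immediately and after 20 min (Ex340nm/Em540nm).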
GALK confirm: Confirmation Assay for Inhibitors of Human Galactokinase (GALK). shares compounds with Pol eta inh-1. purified GALK, Kinase-Glo ATP depletion luminescence. Potency, µM (series often up to 115 µM), for the others: at the top dose activity, negative = inhibition, actives largely listed as inhibitors. 70% of 150 active
Redox cycling: Confirmatory Assay for Inhibitors of Human Galactokinase (GALK): Phenol-HRP redox assay counterscreen | shares compounds with Pol eta inh-1 | AID 2035, 2009 | 40% of 150 active | Potency, µM (highest dose often 115 µM), for the others: at the top dose activity change, negative = H2O2 signal, most hits filed as inhibitors | Phenol red-HRP H2O2 redox cycling, absorbance 600 nm
HEK293 tox: Secondary Assay for Inhibitors of Human Galactokinase (GALK): HEK-293 Cell Viability Assay. shares compounds with Pol eta inh-1. HEK-293 viability, ATP luminescence (CellTiter-Glo), 24/48 h. Potency, µM (top dose mostly 46.1 µM), for inactives: top-dose activity change, negative = cytotoxicity, most hits filed as inhibitors. 10% of 170 active; further: potency means the concentration at half of the fitted maximal effect; on the % scale 0 is the no-effect control and ±100 the full control effect
Pol kappa inh-2: qHTS for Inhibitors of Polymerase Kappa: Confirmatory Assay for Cherry-picked Compounds | shares compounds with Pol eta inh-1 | purified Pol-kappa, fluorescent strand-displacement substrate | Potency, µM, actives largely listed as inhibitors | 76% of 920 active; further: potency means the concentration at half of the fitted maximal effect
Pol eta inh-2: qHTS for Inhibitors of Polymerase Eta: Confirmatory Assay for Cherry-picked Compounds | Potency, µM, usual class: inhibitors | shares compounds with Pol eta inh-1 | Pol eta primer extension, TAMRA/BHQ fluorescence, 10 min | 64% of 2,600 active; further: potency means the concentration at half of the fitted maximal effect
* marks the source's active call; other numbers are inactive results; ? = inconclusive; nt = no result given; [ ] = dose if it differs, or a comment. The call rests on the fitted dose curve; in most records, active means well fitted curve in the direction sought with a large enough effect; inconclusive means small, poorly fitted or top-dose-only effect, or another doubt; inactive means no such curve, though single readings can be large; an effect the other way counts as inactive or inconclusive.

SMILES | Pol iota inh | Pol kappa inh-1 | POLB inh | Pol eta inh-1 | GLS inhibitor | KAT2A inh | Pol eta inh-2 | others
COc1ccc(Cl)cc1NC(=O)CSc1nnc2[nH]c(=O)cc(C)n12 | -15.8% | -7.1%[60.1 µM] | -13.2% | -10.6% | -9.8% | 2.7% | nt
CCCCOc1ccc(C(=O)N/C(=C\c2ccc(Br)cc2)C(=O)NC2CCCCC2)cc1 | -18.1% | -7.0% | 15.4% | nt | -2.5% | 1.1% | nt
O=C(CSc1ncnc2sc3c(c12)CCC3)N1CCOCC1 | 22.4µM* | 79.4µM* | 39.8µM* | 35.5µM* | 19.1% | -12.4% | ?
CC1Cn2c(C(=O)NCc3ccccc3Cl)cc3cccc(c32)S1 (stereo not given) | 1.2% | 1.5% | 0.7% | -12.2% | 4.1% | -6.1% | nt
Cc1ccc(S(=O)(=O)N2[C@@H](c3cccc(Cl)c3)C(C(=O)O)=CC[C@H]2c2ccc(C(C)C)cc2)cc1 | ? | ? | nt | 89.1µM* | 26.2% | ? | nt | Pol kappa inh-2=?
COc1ccc(NC(=O)c2ccco2)cc1NC(=O)c1cc(Cl)ccc1OC | -17.2% | -1.0% | ? | 89.1µM* | 1.4% | -0.6% | nt | Pol kappa inh-2=42.3*
CC(C)=CCc1c2c(c(O)c3c(=O)c(O)c(-c4ccccc4)oc13)C=CC(C)(C)O2 | nt | -8.0%[60.1 µM] | nt | nt | nt | -14.2% | nt
O=S1(=O)CCO[C@H]2CCCC[C@@H]2N1Cc1ccc(Cl)cc1 | 23.9% | -16.2% | nt | nt | nt | nt | nt
O=C(NC1(O)C(=O)c2ccccc2C1=O)c1c(Cl)cccc1Cl | 1.58µM* | -13.1% | 11.0% | 44.7µM* | -9.7% | 0.6% | ? | GALK confirm=23.7µM*;Redox cycling=9.43µM*;HEK293 tox=13.8%
CC(C)N1C(=O)S/C(=C\c2ccc(-c3ccc(Cl)c(C(=O)O)c3)o2)C1=O | ? | 50.1µM* | -0.4% | 8.91µM* | ? | -22.7% | 26.9*
CS(=O)(=O)c1ccc(C(=O)Nc2nc(-c3ccco3)c(-c3ccco3)s2)cc1 | 1.58µM* | 3.16µM* | nt | 5.01µM* | 0.8% | ? | 42.6*
O=C(COc1ccccc1C(=O)Nc1ccccc1)Nc1cccc(Cl)c1 | 0.1% | 3.5% | nt | nt | nt | nt | nt
O=C(N/N=C/c1cccs1)c1ccccn1 | 26.5% | -3.5% | 0.8% | -0.9% | 8.3% | -27.7% | nt
CC(C)(C)n1ncc2c(=O)n(Cc3cccc(-c4cccs4)c3)cnc21 | -44.4% | -11.0% | nt | nt | nt | nt | nt
CC(Oc1ccc2ccc(=O)oc2c1)C(=O)NC(Cc1c[nH]c2ccc(O)cc12)C(=O)O (stereo not given) | ? | ? | ? | 22.4µM* | ? | 37.2% | ?
CC1(OC(=O)C2CCCC2)C(=O)C=C2C=C(c3ccsc3)N(Cc3ccco3)C=C2C1=O (stereo not given) | ? | 25.1µM* | ? | -14.3% | 11.8% | -13.1% | 2.39*
COc1ccc(C2CC(=O)c3c([nH]c(C(=O)OCc4ccccc4)c3C)C2)cc1 (stereo not given) | 15.9% | -17.3% | ? | ? | -5.5% | 3.8% | nt
CCc1ccc(NC(=O)c2ccc(Cn3nc(N4CCN(c5ccccc5)CC4)ccc3=O)o2)cc1 | ? | -26.8% | ? | 20µM* | 3.0% | -6.9% | ? | Pol kappa inh-2=?
Oc1ccc(COc2cccc3ccccc23)c2cccnc12 | nt | nt | nt | nt | nt | -15.4% | nt
Nc1c(C(=O)Nc2cccc(C(=O)O)c2)sc2nc3c(cc12)CCCC3 | 23.1% | -8.8% | 1.3% | ? | -10.7% | -7.2% | ? | Pol kappa inh-2=21.2*
Cc1nn(Cc2noc(C(=O)NCC3CCCO3)n2)c(C)c1Br (stereo not given) | 17.7% | 9.6% | 8.4% | -20.2% | 1.7% | -17.9% | nt | GALK confirm=-7.7%;Redox cycling=4.2%;HEK293 tox=-5.3%
Cn1c2ccccc2c(=O)n2c(=O)c3ccccc3cc12 | nt | nt | 11.0% | nt | nt | 1.0% | nt | GALK confirm=10.6µM*;Redox cycling=9.43µM*;HEK293 tox=0.4%
CCOc1cc(/C=C2/SC(=S)N(Cc3ccccc3)C2=O)ccc1O | ? | -24.4% | ? | ? | 1.9% | -13.1% | nt
Cc1cccc(NC(=O)c2sc(-n3nc(C)c(Cc4ccc5c(c4)OCO5)c3C)nc2C)c1C | 5.1% | -1.8% | 18.7% | -25.6% | -2.2% | 1.9% | nt
O=C(CCN1C(=O)/C(=C/c2cccs2)SC1=S)Nc1ccc(C(=O)O)cc1 | ? | -4.2% | 31.6µM* | 44.7µM* | 4.7% | -6.9% | nt | Pol kappa inh-2=75.2*
Cc1ccc(Cl)cc1NC(=O)CCn1cnc2ccccc2c1=O | ? | -5.6%[60.1 µM] | ? | 44.7µM* | -5.9% | -21.6% | 75.7*
COc1cc(/C=C/C(=O)O)cc(S(=O)(=O)NNC(=O)c2cc(C)oc2C)c1OC | 22.4µM* | ? | nt | 17.8µM* | ? | -2.5% | ?
COC(=O)c1cc(Cl)ccc1NC(=O)CSc1ncc(S(=O)(=O)c2ccc(Br)cc2)c(=O)[nH]1 | ? | ? | 44.7µM* | 89.1µM* | ? | ? | ? | Pol kappa inh-2=42.3*
Cc1cc(C=C2C(=O)CCCC2=O)c(C)n1-c1ccccc1 | 17.8µM* | ? | ? | 17.8µM* | ? | -18.6% | 75.7*

Source: PubChem BioAssay (National Center for Advancing Translational Sciences (NCATS))
